Calls of active or inactive are those of the source.

Consider twelve molecules from PubChem BioAssay.

A short description of assay [1]: optical density shifts of acrAB sulA E. coli – strain DRC41, OD650, 48 h, E. coli filamentation inducer project, primary screen (AID 1152).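 Also: E. coli MC1000 strain DRC41 lacking acrAB efflux pump and sulA.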 The settings on record: higher = more signal, called active from +8 up or from −8 down.
Assay [2] is described as follows: probe aLefty1 binding on compound microarray – biochemical, small-molecule microarray, 635/667 nm fluorescence, primary screen (AID 1153).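 Also: score merges spot fluorescence with signal-to-noise ratio from the scanned slide images.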 As to conditions: higher = more signal.
Assay [3] can be described thus: plasmodial surface anion channel blockers, osmotic lysis – cell-based, P. falciparum Indochina, OD700, 1 h, primary screen (AID 1154). As to conditions: P. falciparum Indochina infected RBC osmotic lysis, higher = more signal, called active from +8 up or from −8 down.
Assay [4] is described as follows: plasmodial surface anion channel blockers, osmotic lysis – cell-based, P. falciparum Indochina, OD700, 2 h, primary screen (AID 1155).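 Also: lysis reports solute entry through the parasite surface anion channel PSAC.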 As to conditions: P. falciparum Indochina infected erythrocytes, higher = more signal, called active from +8 up or from −8 down.
Assay [5] can be described thus: changes in parasitized red cell lysis, either direction – P. falciparum Indochina, OD700, 3 h, PSAC antagonist project, primary screen (AID 1156). As to conditions: P. falciparum-infected erythrocytes, osmotic lysis, higher = more signal, called active from +8 up or from −8 down.
Assay [6] in a line: plasmodial surface anion channel blockers, osmotic lysis – cell-based, P. falciparum Indochina, OD700, 18 h, primary screen (AID 1157). The settings on record: P. falciparum Indochina infected erythrocytes, osmotic lysis OD700, 18 h; higher = more signal, called active from +8 up or from −8 down.
Assay [7] is described as follows: S6 kinase pathway phospho-S6 level changes – cell-based, A549, cytoblot, luminescence, serum-stimulated, primary screen (AID 1158).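 Also: serum-stimulated A549 lung adenocarcinoma cells; signal is phosphorylated S6 detected by cytoblot immunostaining with HRP secondary.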 As to conditions: 5 h, higher = more signal.
For assay [8], the target named is NADPH oxidase 2 (Homo sapiens) (UniProt P04839). In words: compounds shifting NOX2 Amplex Red fluorescence – cell-based, HEK293-NOX2, PMA-stimulated, NOX inhibitor project, primary screen (AID 1159). Also: test concentration not given here. The settings on record: 45 min, higher = more signal, called active from +8 up or from −8 down.
NADPH oxidase 2 (Homo sapiens), sequence (P04839 whole entry, looked up): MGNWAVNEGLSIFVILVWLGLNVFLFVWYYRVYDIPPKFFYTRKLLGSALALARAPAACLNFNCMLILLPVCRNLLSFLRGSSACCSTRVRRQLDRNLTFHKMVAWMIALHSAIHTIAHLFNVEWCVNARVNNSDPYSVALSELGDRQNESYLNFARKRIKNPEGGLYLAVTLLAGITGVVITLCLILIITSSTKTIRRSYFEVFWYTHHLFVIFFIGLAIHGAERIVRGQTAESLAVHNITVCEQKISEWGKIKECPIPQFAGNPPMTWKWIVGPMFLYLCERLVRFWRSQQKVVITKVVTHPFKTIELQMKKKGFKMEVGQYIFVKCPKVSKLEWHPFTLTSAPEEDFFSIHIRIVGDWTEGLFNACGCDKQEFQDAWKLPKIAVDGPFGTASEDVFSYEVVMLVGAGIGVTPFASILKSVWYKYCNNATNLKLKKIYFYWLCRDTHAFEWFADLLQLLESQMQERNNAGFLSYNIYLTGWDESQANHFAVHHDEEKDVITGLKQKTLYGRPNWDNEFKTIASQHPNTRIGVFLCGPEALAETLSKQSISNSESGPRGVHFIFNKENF
The target of assay [9] is NADPH oxidase 4 (Homo sapiens) (UniProt Q9NPH5). In words: compounds shifting NOX4 Amplex Red fluorescence – cell-based, HEK293-NOX4, tetracycline-induced, NOX inhibitor project, primary screen (AID 1160). As to conditions: HEK293-NOX4, Amplex Red H2O2 fluorescence, 45 min; higher = more signal, called active from +8 up or from −8 down.
NADPH oxidase 4 (Homo sapiens), sequence (Q9NPH5 whole entry, looked up): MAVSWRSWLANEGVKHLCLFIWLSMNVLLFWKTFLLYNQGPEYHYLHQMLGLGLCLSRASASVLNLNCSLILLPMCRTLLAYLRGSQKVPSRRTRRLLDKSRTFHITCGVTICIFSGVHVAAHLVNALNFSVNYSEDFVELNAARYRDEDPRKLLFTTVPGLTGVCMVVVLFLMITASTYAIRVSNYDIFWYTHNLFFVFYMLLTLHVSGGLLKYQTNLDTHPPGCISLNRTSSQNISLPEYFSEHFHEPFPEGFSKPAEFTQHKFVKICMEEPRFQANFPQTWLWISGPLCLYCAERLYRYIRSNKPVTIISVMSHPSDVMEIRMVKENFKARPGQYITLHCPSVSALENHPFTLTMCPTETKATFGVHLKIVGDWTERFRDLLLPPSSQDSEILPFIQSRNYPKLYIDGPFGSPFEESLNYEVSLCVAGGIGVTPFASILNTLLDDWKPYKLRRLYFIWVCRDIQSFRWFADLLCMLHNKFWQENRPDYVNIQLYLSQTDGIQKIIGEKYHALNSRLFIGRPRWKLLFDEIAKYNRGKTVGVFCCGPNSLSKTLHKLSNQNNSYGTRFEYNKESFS
The target in assay [10] is NADPH oxidase 5 (Homo sapiens) (UniProt Q96PH1). In words: compounds shifting NOX5 Amplex Red fluorescence – cell-based, HEK293-NOX5, NOX inhibitor project, primary screen (AID 1161). The settings on record: HEK293-NOX5, ionomycin, 45 min, higher = more signal.
NADPH oxidase 5 (Homo sapiens), sequence (Q96PH1 whole entry, looked up): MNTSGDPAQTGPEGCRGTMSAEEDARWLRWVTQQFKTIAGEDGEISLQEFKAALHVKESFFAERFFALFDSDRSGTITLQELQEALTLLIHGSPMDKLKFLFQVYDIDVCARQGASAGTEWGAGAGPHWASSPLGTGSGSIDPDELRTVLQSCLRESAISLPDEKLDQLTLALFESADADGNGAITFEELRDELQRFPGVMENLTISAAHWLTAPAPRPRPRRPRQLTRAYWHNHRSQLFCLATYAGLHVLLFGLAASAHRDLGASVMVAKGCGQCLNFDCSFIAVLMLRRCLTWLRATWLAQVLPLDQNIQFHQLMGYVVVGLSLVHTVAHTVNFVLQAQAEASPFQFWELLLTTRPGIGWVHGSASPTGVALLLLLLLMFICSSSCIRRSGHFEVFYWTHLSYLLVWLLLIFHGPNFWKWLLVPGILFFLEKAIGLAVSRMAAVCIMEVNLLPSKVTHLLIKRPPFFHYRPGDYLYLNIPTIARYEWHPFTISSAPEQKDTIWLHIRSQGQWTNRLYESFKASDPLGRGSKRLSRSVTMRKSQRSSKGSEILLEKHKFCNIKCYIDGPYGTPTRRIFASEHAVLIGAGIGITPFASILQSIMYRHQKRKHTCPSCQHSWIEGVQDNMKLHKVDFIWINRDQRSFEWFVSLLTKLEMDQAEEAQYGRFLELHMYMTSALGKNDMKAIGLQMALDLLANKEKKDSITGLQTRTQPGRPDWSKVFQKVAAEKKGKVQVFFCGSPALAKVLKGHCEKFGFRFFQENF

In the case of `O=C(NCCCCCNC(=O)/C(Cc1ccccc1)=N/O)OCc1ccccc1`, the z-score in assay [1] was 2 (inactive); in assay [3] it was 11 (active); in assay [4] it was -0.43 (inactive); in assay [5] it was 0.003 (inactive); in [6] it was -2.25 (inactive); in assay [7], 1.19. Also, the results for the z-score in [8], in [9] and in assay [10] were 0.53 (inactive), 0.0195 (inactive) and -1.35, respectively. The molecule further came in with a composite z-score in [2] of -0.696.
For `O=C1C2C=CC(C(O)c3ccccc3)N(Nc3ccccc3F)C2C(=O)N1c1ccccc1` (stereo not given), the z-score in assay [1] is 0.0394 (inactive); in [3], 7.12 (inactive); in [4], 1.21 (inactive); in assay [5], 0.368 (inactive); in assay [6] it was 0.632 (inactive); in assay [7], 0.113. Moreover, the z-score was -2.07 (inactive) in assay [8], -3.6 (inactive) in [9] and -2.26 in [10]. Also, the composite z-score in assay [2] was 0.002.
Consider `CC(C)[Si](C#CCCCC#N)(O[C@H](c1ccccc1)c1cn([C@H](CO)Cc2ccccc2)nn1)C(C)C`, for which the z-score was 1.72 (inactive) in assay [1]; 1.31 (inactive) in assay [3]; 0.4 (inactive) in assay [4]; -0.138 (inactive) in assay [5]; 0.0616 (inactive) in assay [6]; -0.013 in [7]. Besides, the z-score in assay [8] is -0.777 (inactive); in assay [9], 0.789 (inactive); in assay [10], 0.317. This molecule also gave a composite z-score in assay [2] of -0.187.
On to `Cc1ccc(S[C@]2(C(=O)NCC(F)(F)F)CC(=O)N(Cc3ccccc3C(F)(F)F)[C@@H]2c2ccc(CO)cc2I)cc1`, for which the z-score in assay [1] is 0.637 (inactive); in assay [3] it was 3.79 (inactive); in assay [4] it was 0.853 (inactive); in [5], 1.1 (inactive); in [6], 0.205 (inactive); in assay [7] it was -0.142. Moreover, the results for the z-score in [8], in assay [9] and in assay [10] were 2.28 (inactive), -1.06 (inactive) and 1.94, respectively. The same molecule displayed a composite z-score in assay [2] of -0.135.
`COc1ccccc1CN1C(=O)c2ccccc2[C@](Cc2ccccc2I)(C(=O)NCC(F)(F)F)[C@@H]1c1ccc(CO)cc1`: the z-score in assay [1] is -0.566 (inactive); in assay [3], 5.37 (inactive); in [4] it was 0.82 (inactive); in assay [5], 2.38 (inactive); in assay [6], 0.401 (inactive); in assay [7], -0.317. Besides, the values for the z-score in assay [8], in assay [9] and in assay [10] were 1.71 (inactive), -1.73 (inactive) and -1.05, respectively. In [2], this molecule gave a composite z-score of 0.126.
Regarding `[N-]=[N+]=Nc1ccccc1C[C@]1(C(=O)N2CCOCC2)N=C(c2ccc(OCCCO)cc2)O[C@H]1c1ccccc1`, the z-score in [1] is 1.61 (inactive); in [3], 20.5 (active); in assay [4], 4.95 (inactive); in assay [5], 2.84 (inactive); in [6], 1.43 (inactive); in assay [7], 0.251. The figures for the z-score in assay [8], in assay [9] and in assay [10] were 0.265 (inactive), 0.719 (inactive) and -1.47, respectively. In assay [2], this molecule showed a composite z-score of -0.007.
Turning to `CC(=O)NCCCC[C@@H]1NC(=O)[C@@H]2C[C@H](C(=O)NCCCC[N+](C)(C)C)[C@H](c3ccc(O)cc3)N2C1=O`, the z-score in assay [1] is -0.003 (inactive); in assay [3] it was 0.369 (inactive); in assay [4], -1.08 (inactive); in [5], 0.267 (inactive); in assay [6], -2.27 (inactive); in [7] it was 1.34. The z-score is -3.26 (inactive) in assay [8], -2.25 (inactive) in assay [9] and -4.41 in [10]. In addition, the composite z-score in [2] stood at 0.389.
Consider `Cc1cc(C)c(C(O)C2C=CC3C(=O)N(c4ccccc4)C(=O)C3N2Nc2ccc(C(C)C)cc2)c(C)c1` (stereo not given), for which the z-score was -1.53 (inactive) in [1]; 1.02 (inactive) in assay [3]; 1.14 (inactive) in assay [4]; 0.858 (inactive) in [5]; 1.05 (inactive) in assay [6]; -0.484 in assay [7]. In addition, the z-score was -1.82 (inactive) in [8], -3.87 (inactive) in assay [9] and -7.33 in [10]. Further, the composite z-score in [2] was 0.51.
Consider `CN(C)C(=O)[C@]1(CCS(=O)(=O)c2ccccc2)N=C(c2ccc(OCCCO)cc2)O[C@@H]1c1ccccc1N=[N+]=[N-]`, for which the z-score was -0.0791 (inactive) in assay [1]; 31.2 (active) in assay [3]; 27.2 (active) in [4]; 2.03 (inactive) in assay [5]; 6.58 (inactive) in assay [6]; 0.178 in assay [7]. Moreover, the z-score was 0.502 (inactive) in assay [8], 1.64 (inactive) in assay [9] and 1.24 in [10]. Also, the composite z-score in [2] is 0.382.
`O=C(CS)NCCCCCCNC(=O)[C@H]1C[C@H]2C(=O)N[C@@H](Cc3ccccc3)C(=O)N2[C@H]1c1ccc(O)cc1`: the z-score is -0.558 (inactive) in assay [1]; 8.58 (active) in [3]; 1.21 (inactive) in assay [4]; -0.177 (inactive) in [5]; 0.767 (inactive) in assay [6]; -0.0427 in assay [7]. Besides, the z-score is 0.593 (inactive) in assay [8], -0.0574 (inactive) in assay [9] and 1.08 in assay [10]. The molecule also had a composite z-score in assay [2] of -0.54.
For `C=CCOC(=O)[C@H]1[C@@H]2C(=O)O[C@@H](c3ccccc3)[C@@H](c3ccccc3)N2[C@@H](c2ccc(OCCOC(=O)[C@@H]3C[C@@H]4C(=O)N[C@@H](CCCCNC(C)=O)C(=O)N4[C@@H]3c3ccc(O)cc3)cc2)[C@]12C(=O)Nc1ccc(I)cc12`, the z-score in [1] was -0.465 (inactive); in assay [3], 1.33 (inactive); in [4] it was 1.52 (inactive); in assay [5], 3.07 (inactive); in [6], 0.964 (inactive); in assay [7] it was -0.621. For the same molecule, the values for the z-score in assay [8], in assay [9] and in assay [10] were 1.08 (inactive), 0.351 (inactive) and 2.35, respectively. In assay [2], this molecule yielded a composite z-score of 0.471.
Consider `CO[C@]12C=C(Br)[C@@H](C[C@@H]1c1cccc(C)c1)[C@@]1(CO1)C2=O`, for which the z-score in [1] was -0.009 (inactive); in [3], -0.219 (inactive); in assay [4] it was -0.119 (inactive); in assay [5], 0.442 (inactive); in assay [6] it was -0.382 (inactive); in assay [7], 0.149. In addition, the z-score in assay [8] was -0.356 (inactive); in [9], 0.539 (inactive); in [10] it was -0.588. The same molecule displayed a composite z-score in [2] of -0.0035.
